Measured values as given in PubChem BioAssay (EPA / NIEHS).
Active and inactive are the calls of the source. The calls were made as follows: active = hit-call score of the fitted dose curve at least 0.9, where 1 is the maximum; inactive = score below 0.9.

How the values were obtained:
[1] = ATG_GRE_CIS: Attagene CIS-FACTORIAL HepG2 Assay for human Glucocorticoid Response Elements (GRE) (AID 2282947); details: HepG2 GRE cis-reporter, Attagene multiplex mRNA; actives raise or lower the signal
Method in brief: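 Cells (HepG2) bearing transfected cis-promoter reporter transcription units were treated with chemical for 24 hours. Reporter mRNA was measured via RT-PCR with capillary electrophoresis, and activity was fitted in both directions relative to DMSO.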

[2] = ATG_ISRE_CIS: Attagene CIS-FACTORIAL HepG2 Assay for human Interferon Regulatory Factor 1 (IRF1) binding to an Interferon-Stimulated Response Element (ISRE) (AID 2282948); details: HepG2 ISRE cis-reporter (Attagene), mRNA transcription readout; actives raise or lower the signal
Method in brief: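 Uses HepG2 liver cells transfected with cis-regulated reporters and measures mRNA 24 h post-dosing through RT-PCR, primer-extension labelling and capillary electrophoresis, with DMSO as negative control.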

[3] = ATG_M_32_CIS: Attagene CIS-FACTORIAL HepG2 Assay for M32 Transcription Factor (Internal Marker) (AID 2282949); details: HepG2 Attagene cis-factorial M32 reporter, mRNA; actives raise or lower the signal;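 also: background control marker of the multiplexed CIS panel rather than a real target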
Method in brief: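 HepG2 human liver cells transiently transfected with cis-promoter-driven multiple reporter transcription units, dosed 24 h. Reporter mRNA quantified by RT-PCR, FAM-labelled primer extension, HpaI digest and capillary electrophoresis; bidirectional fit versus DMSO baseline.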

[4] = ATG_M_06_CIS: Attagene CIS-FACTORIAL HepG2 Assay for M06 Transcription Factor (Internal Marker) (AID 2282950); details: HepG2 Attagene CIS-FACTORIAL M06 internal marker reporter; actives raise or lower the signal
Method in brief: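 Read-out is fluorescence of labelled reporter cDNA fragments resolved by capillary electrophoresis after RT-PCR. Cells: HepG2 carrying transfected cis-promoter reporter units, treated 24 h. Gain or loss of signal fitted relative to DMSO.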

[5] = target: Hypoxia-inducible factor 1-alpha (Homo sapiens) (UniProt Q16665); experiment: ATG_HIF1a_CIS: Attagene CIS-FACTORIAL HepG2 Assay for human Hypoxia Inducible Factor 1 (HIF1A) (AID 2282951); details: HepG2 Attagene cis-factorial HIF1a reporter transcription; actives raise or lower the signal
Hypoxia-inducible factor 1-alpha (Homo sapiens), sequence (Q16665 whole entry, looked up): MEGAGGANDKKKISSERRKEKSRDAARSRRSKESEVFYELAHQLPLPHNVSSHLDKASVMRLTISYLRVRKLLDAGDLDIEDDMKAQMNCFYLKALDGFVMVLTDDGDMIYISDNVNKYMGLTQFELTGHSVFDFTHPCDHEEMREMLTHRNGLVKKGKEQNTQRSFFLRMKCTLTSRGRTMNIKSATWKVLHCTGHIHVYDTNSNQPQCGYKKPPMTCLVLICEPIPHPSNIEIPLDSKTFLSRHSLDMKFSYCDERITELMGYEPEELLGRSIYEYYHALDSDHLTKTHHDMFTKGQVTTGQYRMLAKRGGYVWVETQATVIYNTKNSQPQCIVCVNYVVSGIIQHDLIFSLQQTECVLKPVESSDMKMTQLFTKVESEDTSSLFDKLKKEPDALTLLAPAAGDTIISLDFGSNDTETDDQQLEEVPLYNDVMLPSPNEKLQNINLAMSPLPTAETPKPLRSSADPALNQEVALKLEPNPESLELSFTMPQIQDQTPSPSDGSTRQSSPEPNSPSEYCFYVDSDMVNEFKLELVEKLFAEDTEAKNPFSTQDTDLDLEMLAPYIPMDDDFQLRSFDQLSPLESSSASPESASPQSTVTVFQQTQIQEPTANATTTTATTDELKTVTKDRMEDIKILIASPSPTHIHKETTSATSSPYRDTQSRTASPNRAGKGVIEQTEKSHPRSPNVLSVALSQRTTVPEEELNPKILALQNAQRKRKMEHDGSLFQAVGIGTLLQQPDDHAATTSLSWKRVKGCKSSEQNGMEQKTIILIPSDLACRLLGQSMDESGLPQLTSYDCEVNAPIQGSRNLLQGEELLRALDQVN
Method in brief: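 In this multiplexed cell assay, HepG2 cells bearing transfected cis reporters are dosed for 24 h and reporter mRNA is read by RT-PCR plus capillary electrophoresis; signal increases and decreases are both scored against DMSO.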

[6] = target: Hepatocyte nuclear factor 6 (Homo sapiens) (UniProt Q9UBC0); experiment: ATG_HNF6_CIS: Attagene CIS-FACTORIAL HepG2 Assay for human Hepatocyte Nuclear Factor 6 (HNF6) (AID 2282952); details: HepG2 Attagene cis-factorial HNF6 reporter transcription; actives raise or lower the signal
Hepatocyte nuclear factor 6 (Homo sapiens), sequence (Q9UBC0 whole entry, looked up): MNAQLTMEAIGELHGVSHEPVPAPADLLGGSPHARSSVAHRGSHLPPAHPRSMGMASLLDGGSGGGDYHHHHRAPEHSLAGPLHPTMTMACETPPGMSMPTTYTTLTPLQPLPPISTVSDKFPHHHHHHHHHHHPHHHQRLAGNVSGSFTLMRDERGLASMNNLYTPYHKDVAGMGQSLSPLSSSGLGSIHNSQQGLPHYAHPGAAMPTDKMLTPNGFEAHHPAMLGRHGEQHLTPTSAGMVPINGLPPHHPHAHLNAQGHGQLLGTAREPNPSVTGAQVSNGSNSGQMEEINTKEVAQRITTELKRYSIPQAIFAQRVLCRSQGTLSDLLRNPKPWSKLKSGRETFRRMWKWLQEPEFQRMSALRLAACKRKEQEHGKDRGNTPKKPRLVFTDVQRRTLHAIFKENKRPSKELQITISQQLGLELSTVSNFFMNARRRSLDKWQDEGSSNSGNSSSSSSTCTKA
Method in brief: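 Endogenous transcription factor activity in human HepG2 liver cells was captured through cis-regulated reporter constructs. After 24 h treatment, reporter mRNA was measured by RT-PCR with capillary electrophoresis, and activity was fitted in both directions relative to DMSO.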

[7] = target: Heat shock factor protein 1 (Homo sapiens) (UniProt Q00613); experiment: ATG_HSE_CIS: Attagene CIS-FACTORIAL HepG2 Assay for human Heat Shock Transcription Factor 1 (HSE) (AID 2282953); details: HepG2 HSE cis-reporter, Attagene RNA transcription; actives raise or lower the signal
Heat shock factor protein 1 (Homo sapiens), sequence (Q00613 whole entry, looked up): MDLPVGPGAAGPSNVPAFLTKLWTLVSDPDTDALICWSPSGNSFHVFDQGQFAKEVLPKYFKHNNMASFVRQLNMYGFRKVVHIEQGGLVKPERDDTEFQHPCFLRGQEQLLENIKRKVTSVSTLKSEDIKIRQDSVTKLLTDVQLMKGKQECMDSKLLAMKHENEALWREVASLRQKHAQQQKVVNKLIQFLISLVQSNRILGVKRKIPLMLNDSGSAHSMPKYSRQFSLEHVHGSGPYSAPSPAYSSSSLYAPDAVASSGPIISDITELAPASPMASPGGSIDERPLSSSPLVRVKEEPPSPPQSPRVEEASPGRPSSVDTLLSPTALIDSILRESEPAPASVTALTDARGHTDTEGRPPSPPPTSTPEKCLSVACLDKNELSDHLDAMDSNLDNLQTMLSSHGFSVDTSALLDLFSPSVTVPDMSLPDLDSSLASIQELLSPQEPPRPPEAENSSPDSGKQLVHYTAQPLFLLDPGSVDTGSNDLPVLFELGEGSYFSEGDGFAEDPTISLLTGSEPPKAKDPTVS
Method in brief: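 HepG2, transient MRTU transfection, cis-promoter reporters (endogenous TF activity). 24 h compound. RNA → oligo(dT) RT → PCR → 6-FAM primer extension → HpaI cut → CE. Bidirectional fit vs DMSO.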

[8] = ATG_MRE_CIS: Attagene CIS-FACTORIAL HepG2 Assay for human Metal Responsive Element (MRE) (AID 2282954); details: HepG2 MRE cis-reporter transcription, Attagene multiplex; actives raise or lower the signal
Method in brief: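 Cells were transfected with cis-promoter reporter transcription units, then dosed for 24 h. RNA was reverse-transcribed, amplified, fluorescently labelled and resolved by capillary electrophoresis, and activity was fitted in both directions relative to DMSO.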

[9] = ATG_PBREM_CIS: Attagene CIS-FACTORIAL HepG2 Assay for human Phenobarbital-responsive Enhancer Module (PBREM) (AID 2282955); details: HepG2 PBREM cis-reporter, Attagene multiplexed transcription; actives raise or lower the signal
Method in brief: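 After a 24 h incubation with test chemical, transfected HepG2 cells yield total RNA; reporter-specific RT-PCR products are fluorescently labelled, HpaI-digested and resolved by capillary electrophoresis against ROX size standards.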

SMILES | outcome [1] | outcome [2] | outcome [3] | outcome [4] | outcome [5] | outcome [6] | outcome [7] | outcome [8] | outcome [9] | AC50 [1] | AC50 [5] | AC50 [6]
Nc1ccc(S(=O)(=O)O)c(N)c1 | inactive | inactive | inactive | inactive | inactive | inactive | inactive | inactive |  |  |  | 
CCc1ccc(C=O)cc1 | inactive | inactive | inactive | inactive | inactive | inactive | inactive | inactive | inactive |  |  | 
OC1OC[C@@H](O)[C@H](O)[C@H]1O (stereo not given in full) | inactive | inactive | inactive | inactive | inactive | inactive | inactive | inactive | inactive |  |  | 
CC1(C)[C@H](C(=O)OCc2cccc(Oc3ccccc3)c2)[C@@H]1C=C(Cl)Cl | inactive | inactive | inactive | inactive | inactive | inactive | inactive | inactive | inactive |  |  | 
C=C[Si](OCC)(OCC)OCC | inactive | inactive | inactive | inactive | inactive | inactive | inactive | inactive |  |  |  | 
S=C(S)NCCNC(=S)S | inactive | inactive | inactive | inactive | inactive | inactive | inactive | inactive |  |  |  | 
CCCCCCCCC | inactive | inactive | inactive | inactive | inactive | inactive | inactive | inactive | inactive |  |  | 
CN(C)c1ccc(O)c2c1C[C@H]1C[C@H]3[C@H](N(C)C)C(=O)C(C(N)=O)=C(O)[C@@]3(O)C(=O)C1=C2O | inactive | inactive | inactive | inactive | inactive | inactive | inactive | inactive | inactive |  |  | 
CC1CCC(C(C)CS)CC1S (stereo not given) |  | inactive | inactive | inactive |  |  | inactive | inactive |  | 55 µM (active) | 53.7 µM (active) | 46.8 µM (active)
CC(C)Oc1ccccc1O | inactive | inactive | inactive | inactive | inactive | inactive | inactive | inactive | inactive |  |  | 
CCCCCCCCCCCCCOS(=O)(=O)O | inactive | inactive | inactive | inactive | inactive | inactive | inactive |  |  |  |  | 
Nc1ccc(S(N)(=O)=O)cc1 | inactive | inactive | inactive | inactive | inactive | inactive | inactive | inactive | inactive |  |  | 
O=C1CCc2ccccc2O1 | inactive | inactive | inactive | inactive | inactive | inactive | inactive | inactive |  |  |  | 
O=C(Oc1ccccc1)c1ccc(O)cc1 | inactive | inactive | inactive | inactive |  | inactive | inactive | inactive |  |  | 176 µM (active) | 
Nc1cccc(S(=O)(=O)c2cccc(N)c2)c1 | inactive | inactive | inactive | inactive | inactive | inactive | inactive | inactive | inactive |  |  | 
C=C(C)C(=O)NCCCN(C)C | inactive | inactive | inactive | inactive | inactive | inactive | inactive |  |  |  |  | 
CCCCCCOC(=O)CCCCC | inactive | inactive | inactive | inactive | inactive | inactive | inactive | inactive |  |  |  | 
CCOc1ccccc1OCC | inactive | inactive | inactive | inactive | inactive | inactive | inactive | inactive |  |  |  | 
COc1ccc(O)cc1 | inactive | inactive | inactive | inactive | inactive | inactive | inactive | inactive |  |  |  | 
c1ccc2[nH]ccc2c1 | inactive | inactive | inactive | inactive | inactive | inactive | inactive |  |  |  |  | 
CC(=O)OCCOC(C)=O | inactive | inactive | inactive | inactive | inactive | inactive | inactive | inactive | inactive |  |  | 
FC1(F)C(F)(F)C(F)(F)C2(F)C(F)(C1(F)F)C(F)(F)C(F)(F)C1(F)C(F)(F)C(F)(F)C(F)(F)C(F)(F)C12F (stereo not given) | inactive | inactive | inactive | inactive | inactive | inactive | inactive | inactive | inactive |  |  | 
C/C=C(\C)C(=O)OCc1ccccc1 | inactive | inactive | inactive | inactive | inactive | inactive | inactive | inactive |  |  |  | 
CCC(C)(O)CCC=C(C)C (stereo not given) | inactive | inactive | inactive | inactive | inactive | inactive | inactive | inactive |  |  |  | 
CCCCCCCCCC=O | inactive | inactive | inactive | inactive |  | inactive | inactive | inactive |  |  | 19.8 µM (active) | 
C=CC(C)(CCC=C(C)C)OC=O (stereo not given) | inactive | inactive | inactive | inactive | inactive | inactive | inactive | inactive | inactive |  |  | 
CC(C)CCCCCCCOC(=O)c1ccc(C(=O)OCCCCCCCC(C)C)c(C(=O)OCCCCCCCC(C)C)c1 | inactive | inactive | inactive | inactive | inactive | inactive | inactive | inactive | inactive |  |  | 
